Assay results from PubChem BioAssay AID1851 (National Center for Advancing Translational Sciences (NCATS), 2009).
In all, about 16,000 compounds went through this assay and about 5,700 (36%) were called active. Not shown: some 24% with an inconclusive outcome. The call rests on the fitted dose curve; in most records, active means well fitted curve in the direction sought with a large enough effect; inconclusive means small, poorly fitted or top-dose-only effect, or effect the other way; inactive means no such curve, though single readings can be large or run the other way. This is one part of the list.
On the % scale 0 is the no-effect control and ±100 the full control effect.

The compounds below were run against Cytochrome P450 1A2 (Homo sapiens) (UniProt P05177) (assay: Cytochrome panel assay with activity outcomes). Settings: recombinant CYP, pro-luciferin dealkylation, luminescence, p450-cyp1a2; series mostly up to 57.1 µM.
Cytochrome P450 1A2 (Homo sapiens), sequence (P05177 whole entry, looked up): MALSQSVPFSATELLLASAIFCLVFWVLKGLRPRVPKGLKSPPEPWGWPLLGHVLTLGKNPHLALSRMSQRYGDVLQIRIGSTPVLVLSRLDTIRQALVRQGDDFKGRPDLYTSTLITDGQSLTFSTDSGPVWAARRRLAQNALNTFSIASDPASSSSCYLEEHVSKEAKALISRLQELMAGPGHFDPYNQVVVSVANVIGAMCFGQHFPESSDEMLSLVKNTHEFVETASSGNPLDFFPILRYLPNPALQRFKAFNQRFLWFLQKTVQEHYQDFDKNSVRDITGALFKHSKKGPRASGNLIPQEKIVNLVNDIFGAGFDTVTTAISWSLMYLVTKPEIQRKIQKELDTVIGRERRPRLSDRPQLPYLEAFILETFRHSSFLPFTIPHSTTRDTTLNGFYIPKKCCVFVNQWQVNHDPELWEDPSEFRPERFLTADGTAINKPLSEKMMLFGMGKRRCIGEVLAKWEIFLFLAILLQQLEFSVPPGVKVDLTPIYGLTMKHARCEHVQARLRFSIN
With `CCN(CC)C(=O)CSc1nnc(C2CCCCC2)o1` the AC50 was “inactive”.
`COc1cccc(-c2ccc3ncnc(N4CCOCC4)c3c2)c1` was tested, and the AC50 was 1 µM (active).
`O=C(CSc1nc2ccccc2[nH]1)Nc1c(F)cccc1F` was tested, and the AC50 was 8.91 µM (active).
In the case of `NC[C@@H]1O[C@H](O[C@@H]2[C@H](O[C@@H]3O[C@H](CO)[C@@H](COC[C@H]4O[C@@H](CN)[C@@H](O)[C@@H](O)[C@@H]4N)[C@@H]3O)[C@@H](O)[C@@H](N)C[C@H]2N)[C@@H](N)[C@H](O)[C@@H]1O`, the AC50 is reported as “inactive”.
With `Cn1cccc1C(=O)N1CCC2(CCN(C(=O)Nc3cccc(F)c3)CC2)CC1` the AC50 was “inactive”.
In the case of `CCON=C1C(C)(C)C(C)(C)C(C)(C)C1(C)C`, the activity, negative = inhibition is reported as -12% [at 11.4 µM] (inactive).
`NC(=O)C[C@H](NC(=O)Cc1ccc(O)cc1O)C(=O)O` was tested, and the AC50 was “inactive”.
`COc1cccc(C2C3=C(CC(C)(C)CC3=O)OC(N)=C2[N+](=O)[O-])c1` (centres undefined) was tested, and the AC50 was “inactive”.
`O=C(NCCN1CCOCC1)c1nn2c(c1Cl)NC(c1ccccc1)CC2C(F)(F)F` (centres undefined) was tested, and the AC50 was “inactive”.
`Cn1c(=O)c2[nH]c(CCCc3ccc([N+](=O)[O-])cc3)nc2n(C)c1=O` was tested, and the activity, negative = inhibition was -18.9% [at 11.4 µM] (inactive).
In the case of `Oc1ccc(-c2[nH]ncc2-c2ccc(Cl)cc2)c(O)c1`, the AC50 is reported as 1.58 µM (active).
`COC(=O)[C@@]1(Cc2ccccc2)[C@H]2c3cc(C(=O)N(C)C)n(Cc4ccsc4Br)c3C[C@H]2CN1C(=O)c1ccccc1` was tested, and the AC50 was “inactive”.
With `Cc1c(C=O)c2ccccn2c1C(=O)c1ccncc1` the AC50 was 1.12 µM (active).
For `Cc1cnc(CNc2ccnc(-c3ccc(N(C)C)cc3)n2)cn1`, the AC50 was 2.51 µM (active).
In the case of `COc1ncc2nc(-c3cn(C)c4ccccc34)c(=O)n(C)c2n1`, the AC50 is reported as 1 µM (active).
For `NC(=O)/C(=N\O)c1ccccc1`, the AC50 was “inactive”.
In the case of `O=C(Nc1ccc(-c2nc3ccccc3o2)cc1)c1ccc(N2CCOCC2)c([N+](=O)[O-])c1`, the AC50 is reported as “inactive”.
In the case of `COc1ccc2[nH]cc(CCNc3ncnc4ccc(-c5ccoc5)cc34)c2c1`, the AC50 is reported as 0.316 µM (active).
With `OC[C@H]1NC[C@H](O)[C@@H](O)[C@H]1O` the AC50 was “inactive”.
For `COC(=O)C/C=C\[C@@H](C)[C@@H](/C=N\O[C@@H](C)c1cn([C@H]2COC[C@H]2O)nn1)OC`, the activity, negative = inhibition was 9.97% [at 11.4 µM] (inactive).
`CCOC(=O)c1cc(CC)sc1NC(=O)C(c1ccccc1)c1ccccc1` was tested, and the AC50 was “inactive”.
`O=C1CC(c2cccs2)c2cc3c(cc2N1)OCO3` (centres undefined) was tested, and the AC50 was 0.631 µM (active).
For `COC(=O)c1cccc(NC(=O)Nc2ccc(Cl)c(Cl)c2)c1`, the AC50 was 8.91 µM (active).
With `C=N[C@H](C(=O)N[C@@H]1C(=O)N2[C@@H]1SC(C)(C)[C@@H]2C(=O)O)c1ccccc1` the AC50 was “inactive”.
`Cc1cc(NC(=O)COC(=O)c2ccc(NS(=O)(=O)c3ccc(C)c(C)c3)cc2)no1` was tested, and the AC50 was “inactive”.
With `O=C(N/N=C/c1cccnc1)c1ccc([N+](=O)[O-])cc1` the AC50 was 5.01 µM (active).
`Cc1ccccc1CS(=O)(=O)Cc1ccc(C(=O)NCc2cccnc2)o1` was tested, and the AC50 was 10 µM (active).
`OC[C@@H]1NC[C@@H](O)[C@@H](O)[C@H]1O` was tested, and the AC50 was “inactive”.
`Cc1nc2cnc(N(C)C)nc2n(CCc2ccccc2)c1=O` was tested, and the AC50 was 1.26 µM (active).
For `CCOC(=O)c1ccc(NC(=O)Nc2ccc3c4c(cccc24)C(=O)N3CC)cc1`, the AC50 was 1.58 µM (active).
In the case of `CCCNC(=O)NS(=O)(=O)c1ccc(Cl)cc1`, the AC50 is reported as “inactive”.
With `CC(C)NC[C@H](O)c1ccc(NS(C)(=O)=O)cc1` the AC50 was “inactive”.
In the case of `COc1ccc(Oc2ncc3nc(C)c(=O)n(C)c3n2)cc1`, the AC50 is reported as 12.6 µM (active).
In the case of `Cc1cccc(CSc2cccc3cccnc23)c1`, the AC50 is reported as 2 µM (active).
`C=CCn1c(SCC)nc2sc3c(c2c1=O)CCc1ccccc1-3` was tested, and the AC50 was 1.78 µM (active).
In the case of `CC(=O)c1c(O)cc(=O)n(-c2ccccc2)c1-c1ccc(C)cc1`, the AC50 is reported as “inactive”.
For `CNc1nc(C)cc(C)c1S(=O)(=O)c1ccc(C)cc1`, the AC50 was “inactive”.
For `Cc1nc2ccccc2n1CC(=O)N/N=C\C=C\c1ccccc1`, the AC50 was 5.01 µM (active).
In the case of `COc1ccccc1NC(=O)c1nn(-c2cccc(C(F)(F)F)c2)ccc1=O`, the AC50 is reported as 5.01 µM (active).
With `COc1ccc(C(=O)N/C(=C/c2cccs2)C(=O)NCCCn2ccnc2)cc1OC` the AC50 was “inactive”.
With `Clc1ccc(-c2noc(CN3CCCCC3)n2)cc1` the AC50 was 0.631 µM (active).
With `CC(/C=N/n1c(-c2cccnc2)n[nH]c1=S)=C\c1ccccc1` the AC50 was 0.141 µM (active).
In the case of `COc1ccc(C2C(C#N)=C(N)OC3=C2C(=O)CC(C)(C)C3)c([N+](=O)[O-])c1OC` (centres undefined), the AC50 is reported as “inactive”.
With `COc1cc(O)oc1C=Nc1ccc(C(F)(F)F)cc1` the AC50 was 0.501 µM (active).
For `COc1cccc2cc(NC(=O)C3CCCCC3)c(=O)oc12`, the AC50 was 1.26 µM (active).
`O=C(Nc1cccn(Cc2ccc(F)cc2)c1=O)NC1CCCCC1` was tested, and the AC50 was 22.4 µM (active).
`Cc1ccccc1C(=O)Nc1ccc(C(=O)NNC(=O)CCCOc2ccc(Cl)cc2Cl)cc1` was tested, and the AC50 was “inactive”.
In the case of `C[C@@H]1CN2[C@H](c3ccc(Br)cc3)[C@H](C)CC[C@H]2C(=O)O1`, the activity, negative = inhibition is reported as -6.13% [at 11.4 µM] (inactive).
In the case of `CCn1c(SCC(=O)N2CCN(S(=O)(=O)c3ccccc3)CC2)nnc1-c1cccs1`, the AC50 is reported as “inactive”.
`Nc1nc(N)c(CCCCc2ccccc2)c(N)n1` was tested, and the activity, negative = inhibition was -0.16% [at 2.29 µM] (inactive).
`COc1ccc(OC)c(C2CC(=O)C3=C(C2)NC(=O)CC3c2ccc(O)c(OC)c2)c1` (centres undefined) was tested, and the AC50 was “inactive”.
`CC(C)(Oc1ccc(Cl)cc1)C(=O)Nc1ccncc1` was tested, and the AC50 was 20 µM (active).
`CCCCCOc1ccc(C(=O)NCC2(c3ccccc3)CCOCC2)cc1` was tested, and the AC50 was 15.8 µM (active).
For `Cc1cc(C)c(C#N)c(SCC(=O)c2ccc(Cl)cc2Cl)n1`, the AC50 was 2.24 µM (active).
For `CC1=NN(c2ccc(S(=O)(=O)O)cc2)C(=O)/C1=C\c1ccc(Cl)cc1`, the activity, negative = inhibition was -8.89% [at 2.29 µM] (inactive).
`COC(=O)N1CCC[C@@]2(CCN(c3ncccn3)C2)C1` was tested, and the AC50 was “inactive”.
`CCOC(=O)c1c(-c2ccccc2)cn2ccccc12` was tested, and the AC50 was 0.501 µM (active).
In the case of `O=C(NNC(=O)c1ccccc1-n1cccc1)c1ccccc1`, the AC50 is reported as “inactive”.
In the case of `CN1CCN(c2nc(-c3cccnc3)nc3ccccc23)CC1`, the AC50 is reported as 3.16 µM (active).
In the case of `Cc1ccc2c(c1)N(CC(=O)NC1CCC(C)CC1)C(=O)CO2` (centres undefined), the AC50 is reported as “inactive”.
`CCOC(=O)c1nc2sc(C)c(C)c2c(=O)[nH]1` was tested, and the AC50 was 14.1 µM (active).
In the case of `COc1ccc(C(C(=O)NC2CCCC2)N(C(=O)c2snc(-c3ccc(F)cc3)c2N)c2ccc(F)cc2)cc1` (centres undefined), the AC50 is reported as “inactive”.
For `C=CCSc1nnc(-c2cc3c(-c4ccccc4)nn(C)c3s2)n1C`, the AC50 was 0.282 µM (active).
With `CCN1C(=O)c2cccc3c(NC(=O)c4cccc(N5C(=O)CCC5=O)c4)ccc1c23` the AC50 was “inactive”.
`O=S(=O)(O)c1nc2ccccc2n1Cc1ccccc1` was tested, and the AC50 was “inactive”.
`CC(C)NCC[C@@H](O)c1cc2ccccc2o1` was tested, and the activity, negative = inhibition was -2.1% [at 2.29 µM] (inactive).
In the case of `Cc1nn(C(=O)CN2C(=O)c3ccccc3C2=O)c(C)c1Br`, the AC50 is reported as “inactive”.
With `CC(C)(C)N1C(=O)[C@H]2[C@H]3[C@H](O)[C@H](O)C/C(=N/OC[C@@H](O)COCc4ccco4)[C@H]3CC[C@@H]2C1=O` the activity, negative = inhibition was -7.06% [at 11.4 µM] (inactive).
In the case of `NC(N)=NC[C@@H]1COC2(CCCCC2)O1`, the AC50 is reported as “inactive”.
For `CCn1c(=O)cc(SCC(=O)N2CCN(C(=O)c3ccco3)CC2)c2ccccc21`, the AC50 was “inactive”.
In the case of `C/C(=N\NC(=O)c1ccc(Br)cc1)c1ccccc1`, the AC50 is reported as 1.41 µM (active).
With `C[N+]1(NCC[N@@+]2(C)CCc3ccccc3C2)CCCCC1` the activity, negative = inhibition was -12.7% [at 11.4 µM] (inactive).
In the case of `COC(=O)N1CCC[C@@]2(CCN(C(=O)Nc3cccc(C#N)c3)C2)C1`, the AC50 is reported as “inactive”.
`CC(C)C12CC[C@@]3(CC[C@H]4[C@@](C)(CCC[C@]4(C)C(=O)O)[C@@H]3C1)[C@@H](CN)C2` was tested, and the activity, negative = inhibition was -4.02% [at 11.4 µM] (inactive).
`O=C(COC(=O)c1cccnc1Nc1cccc(C(F)(F)F)c1)NCc1ccc2c(c1)OCO2` was tested, and the AC50 was 3.55 µM (active).
With `COC(=O)c1sc2ncccc2c1OCc1c(Cl)cccc1Cl` the AC50 was 0.158 µM (active).
For `Cc1ccc(C(=O)NC(=S)Nc2ccc3c(c2)OCCO3)c(C)c1`, the AC50 was 7.08 µM (active).
In the case of `Cc1ccc(CS(=O)(=O)CCC(=O)NCCN2CCCC2)cc1`, the AC50 is reported as “inactive”.
In the case of `O=C(CCCc1ccccn1)c1ccccc1`, the AC50 is reported as 5.01 µM (active).
In the case of `FC(F)(F)c1ccccc1-c1nccc(NCc2ccccc2)n1`, the AC50 is reported as 12.6 µM (active).
For `O=C(O)[C@H](CCc1ccccc1)N1C(=O)c2ccccc2C1=O`, the activity, negative = inhibition was -9.63% [at 2.29 µM] (inactive).
`S=C(NCCSCc1c(Cl)cccc1Cl)Nc1ccccc1` was tested, and the AC50 was 1.41 µM (active).
For `CC(C)CO/N=C1/C[C@@H](O)[C@@H](O)[C@@H]2[C@H]3C(=O)N(c4ccc(F)cc4F)C(=O)[C@@H]3CC[C@@H]12`, the activity, negative = inhibition was -0.174% [at 11.4 µM] (inactive).
`O=C1C2C3C=CC([C@@H]2C(=O)N1C1CCCCC1)[C@H]1C(=O)N(C2CCCCC2)C(=O)C31` (some centres undefined) was tested, and the AC50 was “inactive”.
In the case of `Cn1c(-c2sccc2OCc2ccccc2)n[nH]c1=S`, the AC50 is reported as 0.355 µM (active).
In the case of `COc1ccc2c(c1)nc(SCC(=O)c1ccc(Br)s1)n2C`, the AC50 is reported as 7.94 µM (active).
With `N#CC(=C1CCCC1)c1nc(-c2ccccc2)cs1` the AC50 was 0.631 µM (active).
`Cc1c(NC(=O)/C=C/C(=O)O)cccc1[N+](=O)[O-]` was tested, and the AC50 was “inactive”.
For `Cc1cccc(C)c1NC(=O)C(c1ccc(Cl)cc1Cl)N1CCCCC1` (centres undefined), the AC50 was “inactive”.
In the case of `c1ccc(SCc2nc3ccccc3[nH]2)cc1`, the AC50 is reported as 11.2 µM (active).
`CCN1CNC(=S)N(c2cc(C)ccc2C)C1` was tested, and the AC50 was “inactive”.
`CN1CCCC[C@@H]1CCN1c2ccccc2Sc2ccc(S(C)=O)cc21` (some centres undefined) was tested, and the AC50 was “inactive”.
`CCCc1nnc(NC(=O)c2cccs2)s1` was tested, and the AC50 was 0.631 µM (active).
With `COc1ccc(C(=O)N2CCC3(CC2)CCN(C(c2ccccc2)c2ccccc2)CC3)cc1` the AC50 was “inactive”.
`O=S1(=O)C=C(Oc2ccc3ccccc3c2)c2ccccc21` was tested, and the AC50 was 1.26 µM (active).
With `COc1cc([C@@H](O)CO)ccc1OS(=O)(=O)O` the AC50 was “inactive”.
In the case of `CCN1C(=O)C(CC(=O)Nc2ccc(OC)cc2)N(Cc2cccnc2)C1=S` (centres undefined), the AC50 is reported as “inactive”.
In the case of `Cc1cc(C)c(S(=O)(=O)NNC(=O)C2CCN(Cc3ccccc3)CC2)c(C)c1`, the AC50 is reported as “inactive”.
In the case of `Cc1ccc(C(=O)N2CCN(c3ccc(C(F)(F)F)cn3)CC2)cc1`, the AC50 is reported as 14.1 µM (active).
